Assay outcomes: PubChem BioAssay, several laboratories
Compounds with a hit are over-represented: about 0.44% of the library has one in this group of screens.
YopH PTP inh: YopH (Yersinia) phosphatase inhibition; fluorescence Ex485/Em525; inhibition, % (test concentration not listed); hit rate 0.16% among 140,000; AID 898; in the data active means inhibition above about 50%
RmlC RmlD mix: inhibitors of RmlC and RmlD coupled enzymes | RmlC/RmlD coupled enzyme inhibition, 384-well mixture HTS | inhibition, % at 5.5 µM | hit rate 0.39% among 110,000; in the data active means inhibition above about 30%, passing the limit was not always enough
RmlCD fluor art: counter-screen for RmlC/RmlD inhibitors: fluorescence artifact; shares compounds with RmlC RmlD mix; RmlC/RmlD assay fluorescence artifact counter-screen; calls only; hit rate 96% among 360; AID 1696; call rule not given here;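 further: compound alone with no enzyme and no substrates present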
The depositor's hits bear a star; i = inactive; · = no result given; + = active, no number.

SMILES	YopH PTP inh	RmlC RmlD mix	RmlCD fluor art
CCCC(=O)OCCNc1cc(SCc2ccco2)c2nonc2c1[N+](=O)[O-]	37	·	·
O=c1c2ccccc2[se]n1-c1ccccc1	-23	57*	+
COC(=O)c1c(N)n(-c2ccc(NC(C)=O)cc2)c2nc3ccccc3nc12	44	64*	+
CCc1cc(=O)oc2cc(OC(C)=O)cc(OC(C)=O)c12	-19	·	+
CCC(C)n1c(NC(=O)c2ccccc2)c(C#N)c2nc3ccccc3nc21 (centres undefined)	14	-10	·
O=C1NCCCC1C(=O)Nc1ccccc1C(F)(F)F (centres undefined)	17	-12	·
CNC(=O)c1ccc(-c2ccc(OC)cc2)s1	-3	85*	+
COC(=O)c1ccc(/C(O)=C(\C#N)c2nc3ccccc3s2)cc1	-30	4	·
COc1cc2[nH]c(=O)n(CCCC(=O)N3CC=C(c4ccccc4)CC3)c(=O)c2cc1OC	-41	52*	i
Cc1cc(C)c2[nH]c(=O)c(=O)[nH]c2c1	11	-5	·
COCCN(CCOC)C(=O)c1cc2c(=O)n3ccccc3nc2s1	-39	115*	+
CC1(C)CCC23CC[C@]4(C)C(OC2=O)(C3C1)[C@H]1O[C@H]1C1[C@@]2(C)CC[C@@H](O)C(C)(C)C2CC[C@]14C (some centres undefined)	·	2	·
O=C(Nc1sc2c(c1C(=O)NC1CC1)CCCCCC2)c1ccco1	-12	+	+
O=c1cc(C(F)(F)F)c2sc(N3CCCCC3)nc2[nH]1	-46	65*	+
COC(=O)c1cc(=O)c2cccc(OC)c2[nH]1	·	·	i
Cc1noc(NS(=O)(=O)c2ccc(NC(=O)COc3ccc(Cl)cc3Cl)cc2)c1C	-31	·	·
COc1ccc2cc3cc(C(=O)NCCCN4CCOCC4)oc3nc2c1	-33	43*	+
COC(=O)c1ccc(Oc2c(C)oc3c(CN4CCN(C)CC4)c(O)ccc3c2=O)cc1	-35	40*	+
Cc1cccn2c(=O)c(C=Nc3ccc(Cl)cc3)c(NCCO)nc12	-33	1	·
CCN(CC)c1ccc2cc(-c3nc4ccccc4n3C)c(=O)oc2c1	-24	-64	·
Cc1[nH]n(-c2ccccc2)c(=O)c1Sc1ccc(Cl)cc1	-1	4	·
CC1=C(C(=O)Nc2ccc(C)cn2)C(c2cnn(C)c2)C2=C(CCCC2=O)N1 (centres undefined)	-20	·	·
C/C(CC(=O)NC1CCCC1)=N\NC(=O)Cc1csc(N)n1	-23	·	·
CC1=CCC2COC(c3ccc[n+](Cc4ccccc4)c3)C1C2 (centres undefined)	-45	·	·
COC(=O)NC1CCC(NC(=O)OC)CC1 (centres undefined)	-1	·	·
SMILES	YopH PTP inh	RmlC RmlD mix	RmlCD fluor art
CCCCc1cc(=O)oc2cc(C)cc(OCC(=O)O)c12	-14	25	·
CCN(CC)c1ccc2cc(-c3nc4ccccc4[nH]3)c(=O)oc2c1	-21	30*	+
CCCCNC(=O)c1cc2c(=O)n3cccc(C)c3nc2n(Cc2ccccc2)c1=N	-17	6	·
C=CCOC(=O)C1=C(C)NC(=O)NC1/C=C/c1ccccc1 (centres undefined)	-41	1	·
CC1=C(C(=O)Nc2cccc(F)c2)C(c2ccsc2)C2=C(CC(C)(C)CC2=O)N1 (centres undefined)	-22	·	·
COC(=O)C1=CN(CCCN2CCCC2=O)C=C(C(=O)OC)C1c1ccccc1C(F)(F)F	-14	68*	+
COc1ccccc1C1CC(=O)NC(C)=C1C(=O)OCC(C)C (centres undefined)	-21	-12	·
O=C1CC(N(O)c2ccccc2)C(=O)N1c1cc(Cl)cc(Cl)c1 (centres undefined)	-29	-11	·
Cc1cccc(N2CCN(C(=O)C(Cc3ccccc3)n3cccc3)CC2)c1C (centres undefined)	-32	-8	·
O=C1NC2(CCCC2)N=C1c1ccc(Cl)cc1	-8	-3	·
O=C(COC(=O)c1cc(-c2cccs2)nn1-c1ccccc1)Nc1ccc(F)c([N+](=O)[O-])c1	-21	·	·
CC(=O)c1ccc(-c2nc3ccccc3n2C)o1	-20	151*	+
Cc1ccc(S(=O)(=O)N[C@H](C(=O)Oc2ccc3c(C(F)(F)F)cc(=O)oc3c2)c2ccccc2)cc1	-37	101*	+
Cc1cc2c(C)c(C)c(=O)[nH]c2cc1N	-7	45*	+
N=c1c(C(=O)NC2CCCC2)cc2c(=O)n3ccccc3nc2n1CCN1CCOCC1	-13	3	·
COc1cc(C2NC(=O)NC(C)=C2C(=O)OCc2ccccc2)ccc1O (centres undefined)	·	17	·
CC(=O)Nc1cc(N=Cc2ccc(O)cc2O)c(Cl)cc1Cl	-24	·	·
CCN(CC)c1ccc(N2C(=O)c3ccccc3C2=O)cc1	-17	7	·
COc1ccc(OCCSc2nnc(-c3ccc(OC)cc3)n2N)cc1	5	14	·
COc1cccc(/C=N/NC(=O)c2cc3c(OC)cccc3[nH]2)c1O	-43	·	+
CCOc1ccc(C2C(C(=O)c3cccs3)=C(O)C(=O)N2CCCn2ccnc2)cc1 (centres undefined)	-6	·	·
CCO/C=C1/C(=O)N(CC)c2ccccc21	2	·	·
O=C(c1ccco1)N1CCN=C1SCc1cccnc1	-30	6	·
CCCCn1c(=O)nc2n(-c3ccccc3)c3ccccc3cc-2c1=O	-39	37*	+
CCc1nnc(NC(=O)C(C)Sc2ccccc2)s1 (centres undefined)	-43	5	·
SMILES	YopH PTP inh	RmlC RmlD mix	RmlCD fluor art
CCOC(=O)c1sc(NC(=O)CSc2nc3c(cc2C#N)CCCCC3)c(C#N)c1C	-19	-1	·
Cc1ccc(S(=O)(=O)NC(C(=O)Oc2ccc3ccc(=O)oc3c2)c2ccccc2)cc1 (centres undefined)	-22	·	·
CCN1CCN(C(=O)c2ccc3c(c2)N(Cc2ccc(F)cc2)C(=O)c2ccccc2S3=O)CC1 (centres undefined)	-26	7	·
O=C1CCC(=O)N1c1nc2nc(-c3ccccc3)cc(-c3ccccc3)n2n1	-36	103*	+
O=C(O)c1cc(Cl)c(Cl)cc1C(=O)Nc1cccc2cccnc12	-32	·	·
CC(=O)C1=C(c2ccc(Br)cc2)C(=O)c2ccccc2C1=O	4	·	·
CCN(CC)S(=O)(=O)c1ccc(N2CCOCC2)c(NC(=O)Cc2cccc3ccccc23)c1	-25	·	·
O=C1CC(=O)N(CCc2ccccc2)C(=O)N1CCc1ccccc1	-34	6	·
COc1ccccc1N=c1oc2cc(O)ccc2cc1C(N)=O	-47	40*	+
COCCn1c(=N)c(C(=O)NCCc2ccccc2)cc2c(=O)n3cccc(C)c3nc21	2	58*	+
CCCn1c(=N)c(C(=O)NCC2CCCO2)cc2c(=O)n3cccc(C)c3nc21 (centres undefined)	-44	87*	+
Cc1cc(C)n(CC(=O)N2c3ccccc3Sc3ccccc32)n1	-6	5	·
COc1ccc(C2C=C(c3ccccc3)Nc3nc(CCCO)nn32)cc1 (centres undefined)	-28	24	·
CC(C)(C)NC(=O)CN(C(=O)C1(C)CC(=O)N=C2C=CC=CN21)C1CCCC1 (centres undefined)	9	39*	+
COCCNC(=O)c1c(N)n(-c2ccccc2)c2nc3ccccc3nc12	1	·	·
O=C(NCC1CCCO1)c1ccc2c(c1)S(=O)(=O)c1ccccc1C2=O (centres undefined)	·	7	·
CCNC(=O)NC(=O)COC(=O)c1ccccc1SCC(=O)NC(=O)NCC	-34	+	+
O=C(Nc1ccc2c(c1)OCO2)C1CCN(Cc2cnn(-c3ccccc3)c2-n2cccc2)CC1	-4	-4	·
COc1cc(=O)n(C)c2cc(N(C)C)ccc12	26	80*	+
Cc1ccc(-c2csc(NC(=O)CCNC(=O)c3ccccc3Cl)n2)cc1	-13	·	·
COc1ccc(-c2cc(C(=O)O)c3c(C)nn(-c4ccccn4)c3n2)cc1	-9	28	·
CCOC(=O)c1c(-c2ccc(C)o2)csc1NC(=O)COC(=O)c1ccc(NC(N)=O)cc1	-10	-3	·
CC(=O)Nc1nc2nc(-c3ccccc3)cc(-c3ccccc3)n2n1	-42	18	·
